TDP1 cell noCPT: qHTS for Inhibitors of human tyrosyl-DNA phosphodiesterase 1 (TDP1): qHTS in cells in absence of CPT. AID 686978, 2013. DT40 Tdp1-/- hTDP1 cells, no CPT, ATP luminescence, 48 h. 420,000 compounds, 15% hits. Potency, µM (titrated, usually from 46.2 µM), most hits filed as inhibitors; note: nearly all actives have a fitted effect of over 55% in size
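Readout: luminescence from CellTiter-Glo after 30 min in the dark at RT. Cells: DT40 Tdp1-/- with stable hTDP1, 400/well. Exposure: compounds alone, ≥48 hr, 37 °C.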
DT40 TDP1 CPT: growth inhibition of DT40 Tdp1-/-;hTDP1 cells with camptothecin (screen for TDP1 inhibitors); chicken DT40 Tdp1-/-;hTDP1 cells + 20 nM CPT, ATP luminescence, 48 h; Potency, µM (series often up to 46.2 µM), hits mostly inhibitors; 420,000 compounds, 12% hits; note: nearly all actives have a fitted effect of over 55% in size
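Chicken DT40 Tdp1-/- cells stably complemented with human TDP1 were seeded at 400 cells/well in medium containing 20 nM camptothecin, exposed to pin-transferred compounds, and grown at 37 °C for at least 48 hr. Viability was read as ATP luminescence.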
IL1B secr inh: inhibitors of inflammasome signaling (IL-1 beta secretion); AID 743279; THP-1 LPS/ATP IL-1B secretion, AlphaLISA, 16 h; hits give low values; 360,000 compounds, 4.7% hits; activity change, % at 57.5 µM; in the data active = activity change below about -50%; inconclusive = mostly about -30% to -49%
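Secreted IL-1B measured by AlphaLISA bead assay after 16 h compound exposure of THP-1 cells; compounds (final up to 57.5 uM) added 1 h before LPS (250 ng/mL) and ATP (1.25 mM) stimulation; lower signal means less secretion.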
HT1080-NT tox: kills 2HG-producing HT-1080-NT fibrosarcoma cells; HT-1080-NT fibrosarcoma viability, CellTiter-Glo ATP luminescence, 48 h; Potency, µM (top dose mostly 46.1 µM), most hits filed as cytotoxic; 360,000 compounds, 1.6% hits;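 note: NT is the 2HG producing partner of a matched IDH1 knockdown line; nearly all actives have a fitted effect of over 55% in size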
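Luminescent CellTiter-Glo readout after 48 hours of compound exposure at 37 degrees C defined viability of HT-1080-NT cells. Activity was normalized to DMSO wells and cell-free media wells; concentration-response curves were fitted and assigned curve classes.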
HT1080 IDH1KD tx: kills HT-1080 cells with IDH1 knockdown. HT-1080 IDH1 knockdown viability, ATP luminescence, 48 h. Potency, µM (top dose mostly 46.1 µM), most hits filed as cytotoxic. 360,000 compounds, 2% hits
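Knockdown cells (IDH1KD HT-1080) received compounds 2 h after plating at 750 cells/well and were kept 48 h at 37 °C in 5% FBS RPMI. A CellTiter-Glo luminescence read gave % activity for curve fitting.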
Each line names hits and unclear results; the compound was inactive in the other large screens. The list is not random: actives were taken first. Their share in the collection is about 19%. Unless noted, calls come from the whole dose curve; as a rule, active = well fitted curve in the direction sought with a large enough effect; inconclusive = small, poorly fitted or top-dose-only effect, or another doubt; inactive = no such curve, though single readings can be large; an effect the other way counts as inactive or inconclusive.

O=C(c1ccc(COc2c(F)c(F)cc(F)c2F)o1)N1CCN(c2ccccc2)CC1	TDP1 cell noCPT 12µM, DT40 TDP1 CPT 18µM, HT1080-NT tox inconclusive
CCCC(=O)N1CCC1(C)C(=O)Nc1ccc2c(c1)OCCO2 (stereo not given)	none
CCCCN1C(=O)C(CC(=O)NC2CCCCC2)CC(C(=O)N(C)C)=C1C (stereo not given)	none
Cc1cc(NC(=O)CN2CCc3ccccc3C2)nc2c1c(=O)oc1ccccc12	TDP1 cell noCPT 18.4µM, DT40 TDP1 CPT 20.6µM
CCOC(=O)c1c(NC(=O)COC(=O)CCNS(=O)(=O)c2ccccc2)sc(C(=O)NC)c1C	TDP1 cell noCPT inconclusive, DT40 TDP1 CPT inconclusive
Cc1cc(NC(=O)CN2C(=O)/C(=C/c3ccc(C(C)C)cc3)SC2=S)no1	TDP1 cell noCPT inconclusive, DT40 TDP1 CPT inconclusive
NC(=O)CC(NC(=O)c1ccccc1)c1ccc(NCc2ccc(F)cc2)c([N+](=O)[O-])c1 (stereo not given)	TDP1 cell noCPT inconclusive, DT40 TDP1 CPT 18µM, IL1B secr inh inconclusive
COc1ccccc1C(c1nnnn1C(C)(C)C)N1CCCCCC1 (stereo not given)	TDP1 cell noCPT 18.4µM, DT40 TDP1 CPT 20.6µM
Cc1ccc(NC(=O)CS(=O)CC(=O)NC23CC4CC(CC(C4)C2)C3)cc1 (stereo not given)	TDP1 cell noCPT inconclusive
Cc1cccc(NC(=O)C2CCN(S(=O)(=O)c3ccc4[nH]c5c(c4c3)CCCCC5)CC2)c1	TDP1 cell noCPT inconclusive, DT40 TDP1 CPT 21µM (no result: IL1B secr inh, HT1080-NT tox, HT1080 IDH1KD tx)
COc1ccc(OC)c(NC(=O)C(C)n2c(=O)c(-c3ccccc3NC(C)=O)nc3ccccc32)c1 (stereo not given)	TDP1 cell noCPT inconclusive, DT40 TDP1 CPT 23µM (no result: IL1B secr inh, HT1080-NT tox, HT1080 IDH1KD tx)
CCOC(=O)c1c(C)nc2sc3c(=O)n(-c4ccc(OC)cc4)cnc3c2c1-c1ccc(OC)cc1	TDP1 cell noCPT inconclusive, DT40 TDP1 CPT inconclusive
CC(C)c1ccc(CN2C(=O)NC3(CCCCCC3)C2=O)cc1	TDP1 cell noCPT inconclusive, DT40 TDP1 CPT inconclusive
O=C(CC(NC(=O)C(F)(F)F)c1ccccc1)Nc1nnc(CCc2ccccc2)s1 (stereo not given)	none
CCOCCCNC(=O)Cn1ncc2c([nH]c3ccccc32)c1=O	none (no result: IL1B secr inh, HT1080-NT tox, HT1080 IDH1KD tx)
COc1ccc(-c2ccc(CN3C(CC(C)C)C(=O)N(Cc4cn(Cc5ccco5)nn4)CCS3(=O)=O)cc2)cc1 (stereo not given)	TDP1 cell noCPT 7.3µM, DT40 TDP1 CPT 7.3µM, HT1080-NT tox inconclusive, HT1080 IDH1KD tx inconclusive
CC(C)C(=O)Nc1cc2c3c(c1)CCN3C(=O)CC2	none
CCOc1ccccc1N1CC(C(=O)N2CCc3ccccc3C2)CC1=O (stereo not given)	TDP1 cell noCPT 14.6µM, DT40 TDP1 CPT 16.4µM
Cc1ccccc1NC(=O)/C=C/c1ccc([N+](=O)[O-])s1	TDP1 cell noCPT 0.82µM, DT40 TDP1 CPT 0.92µM, IL1B secr inh -102, HT1080-NT tox 4.1µM, HT1080 IDH1KD tx 3.7µM
NC(=O)CC(NC(=O)Cc1ccc(Br)cc1)c1ccc(NCc2ccc(F)c(F)c2)c([N+](=O)[O-])c1 (stereo not given)	TDP1 cell noCPT inconclusive, DT40 TDP1 CPT 16µM, HT1080-NT tox inconclusive, HT1080 IDH1KD tx inconclusive
CC(C)Oc1ccc(CN2CCC2(C)C(=O)Nc2ccc(Cl)c(Cl)c2)cc1 (stereo not given)	TDP1 cell noCPT inconclusive, DT40 TDP1 CPT inconclusive, HT1080-NT tox inconclusive
CC(=O)Nc1ccccc1-c1nc2ccccc2n(C(C)C(=O)Nc2cc(Cl)ccc2C)c1=O (stereo not given)	TDP1 cell noCPT 26µM, DT40 TDP1 CPT inconclusive (no result: IL1B secr inh, HT1080-NT tox, HT1080 IDH1KD tx)
COc1ccccc1N1CCN(S(=O)(=O)CCNC(=O)COc2ccc(C(C)C)cc2)CC1	TDP1 cell noCPT 16.4µM, DT40 TDP1 CPT inconclusive (no result: IL1B secr inh, HT1080-NT tox, HT1080 IDH1KD tx)
CCC(C(=O)OCC(=O)Nc1ccc(C)c(S(=O)(=O)N2CCOCC2)c1)c1ccccc1 (stereo not given)	TDP1 cell noCPT inconclusive, DT40 TDP1 CPT 12µM
Cc1nc(Nc2cnc(/C=C/c3cc(C(=O)Nc4cccc(C(F)(F)F)c4)ccc3C)cn2)cc(N2CCNCC2)n1	TDP1 cell noCPT 21µM, DT40 TDP1 CPT 18µM, IL1B secr inh -97, HT1080-NT tox inconclusive, HT1080 IDH1KD tx inconclusive
COc1cc(CN2CCCC(n3cc(C(=O)N4CCCCC4)nn3)C2)cc(OC)c1OC (stereo not given)	none (no result: IL1B secr inh, HT1080-NT tox, HT1080 IDH1KD tx)
COc1ccc(-c2c(NC(=O)c3ccco3)oc3ccccc3c2=O)cc1OC	none

Source: PubChem BioAssay
